# Screens deposited in PubChem BioAssay by Broad Institute.
# Tg IFNy HTS = inhibitors of Toxoplasma gondii growth with IFN-gamma; Toxoplasma gondii growth in IFN-gamma-treated host cells; hits give low values; activity change, negative = inhibition, % (test concentration not listed); hit rate 3.8% among 69,000; in the data active = activity change below about -70%, passing the limit was not always enough;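 note: host cells are HeLa cells infected with Toxoplasma gondii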
# The depositor's hits bear a star. This excerpt belongs to a sample that is enriched for hits.
SMILES,Tg IFNy HTS
N[C@@H]1CC[C@@H](NS(=O)(=O)c2c(Cl)cccc2Cl)C1,-2
COc1ccc(-c2cc(=O)n3[nH]c(SCc4ccccc4Cl)nc3n2)cc1,46
CN1CCn2c(-c3cnn(C)c3)cnc2C12CCN(S(=O)(=O)C1CC1)CC2,-7
Cc1oc(C2CCN(S(=O)(=O)c3cccc(C#N)c3)CC2)nc1C(=O)N1CCOCC1,137
O=C(NNc1nc2cc(F)ccc2n2cccc12)c1cnccn1,-81*
O=C(NCCc1csc(-c2ccccc2)n1)C1CCN(C(=O)Cc2cccc(F)c2)CC1,-30
CSc1ccc(Cl)c(C(=O)Nc2ccc3c(c2)CCC(=O)N3C)c1,26
COc1ccc(CCN(C)CCCOc2ccc(S(=O)(=O)c3c(C(C)C)c4ccccc4n3C)cc2)cc1OC,-73*
COc1ccc(-c2nnc(-c3nc(NC4CCCCC4)c4ccccc4n3)o2)cc1,-23
COc1cccc(NC(=O)Cn2c(=O)ccc3cc(S(=O)(=O)N4CCCC4)ccc32)c1,-46
COc1ccc(-n2c(C)c([N+](=O)[O-])c3ccc(O)cc32)cc1,-77*
CC(C)N(C)[C@@H]1CN(Cc2cnn(C)c2)C[C@H]2CCCO[C@H]21,-1
Cc1ccc(C(=O)NCCSCc2ccccc2Cl)cc1,-21
Cc1ccc(-c2nc3cnccn3c2NCCC(=O)N2CCC3(CC2)OCCO3)cc1,-41
O=C(c1ccccc1C1CCNC1)N1CCCN(c2ncccn2)CC1 (stereo not given),2
Cc1oc(-c2ccc(-c3ccccc3)cc2)nc1CN1CCCCC1CO (stereo not given),55
Cc1occc1C(=O)N1CCC2(CC(Nc3ncccc3F)CO2)C1 (stereo not given),7
COc1cc(Cl)ccc1C(=O)NCC1CCCN(C)C1 (stereo not given),-2
CCOc1ccccc1-c1nc(Cn2nnc(C(=O)Nc3ccc(C)c(Cl)c3)c2C)c(C)o1,3
CCN1CCOCC12CCN(c1ccc(C#N)cc1)CC2,13
NC(=O)c1ccccc1O,11
CCOC(=O)Cc1ccc(NC(=O)Nc2ccc(-c3nc(-c4ccccc4)co3)cc2)cc1,-20
CCn1c(-c2cc(NC(=O)c3cnccn3)n[nH]2)cc2ccc(OC)cc21,-103*
CS(=O)(=O)N1CCc2ncc(CNC(=O)CC3CC3)n2CC1,-20
Cc1ccsc1CN(CC(C)C)C(=O)CC1CNCCO1 (stereo not given),-45
SMILES,Tg IFNy HTS
Cc1nc(C2CCN(Cc3c(C)nc4ccccn34)C2)ncc1C(=O)Nc1ccccc1F (stereo not given),-8
NC(=O)c1ccc2nc(NC(=O)Cc3cc(Cl)c4c(c3)OCCCO4)sc2c1,17
COCC(=O)N1CC[C@@H](N(C)C)[C@@H]1Cc1cccnc1,-32
C[C@H]1[C@H](C)CC[C@]2(C(=O)O)CC[C@]3(C)C(=CCC4[C@@]5(C)C[C@@H](O)[C@H](O)[C@@](C)(CO)C5[C@H](O)C[C@]43C)[C@H]12 (stereo not given in full),-28
CC(C)(C)c1cc(-c2csc(-c3ccc(Cl)cc3)n2)cc(C(C)(C)C)c1O,58
O=C1CC(c2ccnn2-c2ccccc2)c2ccc(N3CCOC3=O)cc2N1 (stereo not given),-49
Cc1cc(C(C)(C)CC(C)(C)C)ccc1OCCOCC[N+](C)(C)Cc1ccccc1,-85*
CSc1cccc(NC(=O)CN2C(=O)CCc3cc(S(=O)(=O)N4CCCCC4C)ccc32)c1 (stereo not given),-86*
COc1ccc2[nH]c(C)c(C(=O)NCc3cc(Cl)c4c(c3)OCCCO4)c2c1,-85*
COCCN1C(=O)CCc2cc(NC(=O)C3CCC3)ccc21,31
Cn1ccnc1-c1cnc(-c2ccncc2)nc1-c1ccc(Cl)cc1,-61
COC(=O)c1c(NCc2cccnc2)c2cccc(Cl)c2[nH]c1=O,17
Cc1ccc(Nc2nc(C(=O)NC3CCCCC3)nc3ccccc23)cc1,-52
CN(Cc1nc2ccccc2[nH]1)C(=O)CCNC(=O)c1ccc(F)cc1,-49
COCCN1CC2(CCC1=O)CCN(C(=O)C1CCOCC1)CC2,2
Cc1ccc(S(=O)(=O)Nc2ccc3c(c2)C(=O)N([C@H](C)CO)C[C@H](C)[C@H](CN(C)S(=O)(=O)c2cccs2)OCCCC[C@@H](C)O3)cc1,-19
CC1Cc2cc(CN(C)C(=O)CCS(=O)(=O)c3cccc4cccnc34)ccc2O1 (stereo not given),-26
COc1cc(NC2CCS(=O)(=O)CC2)ncn1,3
CCN(CCc1nc2ccc(OC)cc2[nH]1)C(=O)c1cc(C)nc(C)n1,-6
FC(F)(F)Oc1ccc(OCc2n[nH]c(=S)o2)cc1,-35
O=C1N(Cc2ccccn2)C(=O)C2(CCN(Cc3ccc4ncccc4c3)CC2)N1Cc1ccccc1,-6
Cc1ncc(-c2c(-c3ccccc3)ncn2CCN(C(C)C)C(C)C)n1C,10
CN1C(=O)C2(NCCc3c2[nH]c2ccc(Cl)cc32)c2cc(Br)ccc21 (stereo not given),-9
CC(C)C(=O)N1CCC(C2C(=O)Nc3ccccc32)CC1 (stereo not given),492
CCC(=O)Nc1ccc(OCC(=O)N2CCO[C@@H]3CCCC[C@H]32)cc1,-1
COc1ccc(OCC(=O)NCCc2csc(-c3ccc(F)cc3)n2)cc1,51
COc1ccc(-c2nccn2CCCn2ccnc2)c2ccccc12,5
C=CCNc1c(C(=O)OC)c(=O)[nH]c2ccc(F)cc12,32
COc1ccc(-c2nc(CCNC(=O)CC3CCCC3)cs2)cc1OC,58
